The nature of assay [1]: ACEA_ER_80hr: ACEA Biosciences xCELLigence Real-Time Cell Analysis on Estrogen Receptor Agonism for Proliferation (AID 2282667; active means hit-call score of the fitted dose curve at least 0.9, where 1 is the maximum). The conditions noted are these: T47D proliferation, impedance (xCELLigence), 80 h. The essentials:
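Real-time electrical impedance tracked growth of the human breast line T47D, with the 80 h post-dosing value used. Dosing spanned eight 1:4 steps down from a 100 uM final top concentration, run in duplicate.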

Assay [2] can be described thus: APR_HepG2_CellCycleArrest_24hr: Apredica 24-hour HepG2 Assay for Cell Cycle Arrest (AID 2282905).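 Further: cell cycle arrest scored as ratio of 2N to 4N nuclear DNA content.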 As to conditions: imaging, actives raise or lower the signal. The essentials:
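After 24 h exposure at 0.39–200 uM in 0.5% DMSO, fixed cells received Hoechst 33342 staining. Imaging quantified per-nucleus DNA content; gain or loss fitted against DMSO controls.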

Assay [3] is described as follows: APR_HepG2_NuclearSize_24hr: Apredica 24-hour HepG2 Assay for Nuclear Size (AID 2282907). As to conditions: high-content imaging, actives raise or lower the signal. In outline: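 Nuclear size from Hoechst 33342-stained, formaldehyde-fixed HepG2 nuclei imaged by high-content microscopy, after 24 h dosing at ten concentrations from 0.39 to 200 uM in 0.5% DMSO; gain or loss relative to DMSO baseline.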

Assay [4] in a line: APR_HepG2_CellLoss_24hr: Apredica 24-hour HepG2 Assay for Cell Loss (AID 2282908).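 On AC50: fit in both directions so a hit may be cell loss or gain.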 The conditions noted are these: high-content imaging. In outline: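 Nuclei stained with Hoechst 33342 after formaldehyde fixation (3.7%) were imaged at 20x to count cells. Exposure lasted 24 hr, at ten concentrations from 0.39 to 200 uM in duplicate, with 0.5% v/v DMSO. Fit bidirectional, relative to DMSO.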

Assay [5] in a line: APR_HepG2_MitoticArrest_24hr: Apredica 24-hour HepG2 Assay for Mitotic Arrest (AID 2282910). As to conditions: high-content imaging, actives raise or lower the signal. The essentials: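 HepG2, 24 hr dosing, 0.39–200 uM, 0.5% DMSO final. Formaldehyde-fixed, Triton-permeabilised, anti-phospho-histone H3 plus Hoechst. ArrayScan imaging at 20x; bidirectional fit vs DMSO baseline.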

The nature of assay [6]: APR_HepG2_MitoMembPot_24hr: Apredica 24-hour HepG2 Assay for Mitochondrial Membrane Potential (AID 2282911). The conditions noted are these: imaging, actives raise or lower the signal. In outline: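 Cells are dosed for 24 hr across 0.39 to 200 uM with solvent held at 0.5% DMSO. They are then stained with 250 nM MitoTracker Red CMXRos for 30 min, fixed in 3.7% formaldehyde and imaged.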

Assay [7] can be described thus: APR_HepG2_MitoMass_24hr: Apredica 24-hour HepG2 Assay for Mitochondrial Mass (AID 2282912). As to conditions: high-content imaging, actives raise or lower the signal. In outline:
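Endpoint is MitoTracker Red CMXRos (250 nM, 30 min, pre-fixation) intensity from 20x high-content imaging, nuclei located by Hoechst. Human HepG2 cells received ten concentrations from 0.39 to 200 uM in 0.5% DMSO for 24 hr, duplicate wells. Bidirectional fit relative to DMSO.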

The nature of assay [8]: APR_HepG2_p53Act_24hr: Apredica 24-hour HepG2 Assay for p53 Activation (AID 2282913).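 Further: p53 protein immunofluorescence averaged per cell in HepG2 with Hoechst nuclei.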 As to conditions: high-content imaging, actives raise or lower the signal. In outline: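 Human HepG2 liver cells; 24 hr cpd treatment, 0.39–200 uM, 0.5% DMSO final. Fixed in 3.7% formaldehyde, permeabilized with 0.5% Triton X-100, stained with anti-p53/Cy5 plus Hoechst 33342. Six images per well at 20x; gain or loss vs DMSO.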

Assay [9] can be described thus: APR_HepG2_CellCycleArrest_72hr: Apredica 72-hour HepG2 Assay for Cell Cycle Arrest (AID 2282914). As to conditions: high-content imaging, actives raise or lower the signal. In outline: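 Read-out is Hoechst-stained nuclear DNA content measured by automated fluorescence imaging (20x, six images per well), fitted in both directions relative to DMSO. Human HepG2 liver cells received 0.39–200 uM compound for 72 hr at 0.5% v/v DMSO.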

The nature of assay [10]: APR_HepG2_CellLoss_72hr: Apredica 72-hour HepG2 Assay for Cell Loss (AID 2282915). As to conditions: high-content imaging. In outline:
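HepG2 cells exposed 72 h to compound at 0.39–200 uM (10 concentrations, duplicate) in 0.5% DMSO. Fixed with 3.7% formaldehyde and Hoechst 33342-stained. Imaged at 20x; nuclear count gives cell number, fitted bidirectionally versus DMSO.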

The nature of assay [11]: APR_HepG2_P-H2AX_72hr: Apredica 72-hour HepG2 Assay for H2AX Phosphorylation (AID 2282916).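 Further: phospho-histone H2A.x immunostain intensity per cell marking DNA damage.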 As to conditions: imaging, actives raise or lower the signal. In outline:
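Phospho-histone H2A.x immunofluorescence, multiplexed with Hoechst and c-Jun, quantified by high-content imaging. Compounds applied to HepG2 for 72 h across ten concentrations (0.39–200 uM, 0.5% DMSO), in duplicate; DMSO baseline.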

A short description of assay [12]: APR_HepG2_P-H2AX_24hr: Apredica 24-hour HepG2 Assay for H2AX Phosphorylation (AID 2282920). As to conditions: high-content imaging, actives raise or lower the signal. The essentials:
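HepG2, 24 hr, cpd 0.39–200 uM (10 conc, duplicate), DMSO 0.5% v/v final. Fix 3.7% formaldehyde, Triton X-100 permeabilize, anti-phospho-H2A.x 1:200 + Hoechst 2 ug/mL. Imaged, bidirectional fit vs DMSO.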

The nature of assay [13]: APR_HepG2_StressKinase_72hr: Apredica 72-hour HepG2 Assay for Stress Kinase (AID 2282921). As to conditions: HepG2 stress kinase (phospho-c-Jun) imaging, actives raise or lower the signal. The essentials:
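Stress kinase signal is phospho-c-Jun immunofluorescence (1:500 primary, Cy3 secondary) in fixed, permeabilized human HepG2 cells imaged at 20x. Exposure lasted 72 hr over ten concentrations from 0.39 to 200 uM, 0.5% DMSO, in duplicate. Bidirectional fit versus DMSO.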

Assay [14] in a line: APR_HepG2_StressKinase_24hr: Apredica 24-hour HepG2 Assay for Stress Kinase (AID 2282922). As to conditions: HepG2 stress kinase (phospho-c-Jun) imaging, actives raise or lower the signal. In outline: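 Read-out: phospho-c-Jun immunofluorescence (Cy3 secondary) quantified by high-content imaging at 20x, nuclei defined by Hoechst 33342. Human HepG2 liver cells dosed 24 hr, 0.39–200 uM, DMSO 0.5% v/v; gain or loss of signal fitted relative to DMSO.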

Assay [15] can be described thus: APR_HepG2_NuclearSize_72hr: Apredica 72-hour HepG2 Assay for Nuclear Size (AID 2282925). As to conditions: high-content imaging, actives raise or lower the signal. In outline:
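Read-out: nuclear diameter from Hoechst 33342 images (ArrayScan, 20x, six fields/well), via cell-cycle image analysis. HepG2 were dosed 0.39–200 uM for 72 hr in 0.5% DMSO. Bidirectional fit relative to DMSO.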

Assay [16] in a line: APR_HepG2_MicrotubuleCSK_24hr: Apredica 24-hour HepG2 Assay for Microtubule CSK Stabilty (AID 2282909). As to conditions: HepG2 microtubule cytoskeleton imaging, actives raise or lower the signal. In outline:
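Fixed HepG2 cells were stained for alpha-tubulin and imaged after 24 hr exposure to ten concentrations spanning 0.39–200 uM in 0.5% DMSO. Signal change was fitted in both directions relative to DMSO; taxol was the positive control.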

Assay [17] is described as follows: APR_HepG2_MitoMembPot_72hr: Apredica 72-hour HepG2 Assay for Mitochondrial Membrane Potential (AID 2282917). As to conditions: imaging, actives raise or lower the signal. The essentials:
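HepG2 cells dosed 72 hr with compound at 0.39–200 uM in duplicate, 0.5% v/v DMSO final. Mitochondria stained with 250 nM MitoTracker Red CMXRos for 30 min before formaldehyde fixation, imaged by high-content fluorescence; bidirectional fit versus DMSO.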

Assay [18] in a line: APR_HepG2_MitoticArrest_72hr: Apredica 72-hour HepG2 Assay for Mitotic Arrest (AID 2282918). As to conditions: high-content imaging, actives raise or lower the signal. The essentials: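 Read-out is phospho-histone H3 immunofluorescence with Hoechst nuclear segmentation, imaged at 20x. Human HepG2 liver cells received ten concentrations (0.39–200 uM, final DMSO 0.5% v/v) for 72 hr before fixation. Gain or loss of signal was fitted relative to DMSO.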

Assay [19] in a line: APR_HepG2_MicrotubuleCSK_72hr: Apredica 72-hour HepG2 Assay for Microtubule CSK Stabilty (AID 2282919). As to conditions: HepG2 microtubule cytoskeleton, high-content imaging, actives raise or lower the signal. The essentials:
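HepG2, 72 hr cmpd exposure, 0.39–200 uM (10 pts, duplicate), 0.5% DMSO. 3.7% formaldehyde fix, 0.5% Triton perm, anti-alpha-tubulin/Cy5 plus Hoechst. HCS fluorescence intensity; bidirectional fit vs DMSO baseline; taxol as positive control.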

The nature of assay [20]: APR_HepG2_MitoMass_72hr: Apredica 72-hour HepG2 Assay for Mitochondrial Mass (AID 2282924).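 Further: MitoTracker Red CMXRos stain intensity per cell imaged as mitochondrial mass.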 The conditions noted are these: high-content imaging, actives raise or lower the signal. In outline: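 Read-out: MitoTracker Red fluorescence intensity from automated imaging (20x, six fields per well) in human HepG2 liver cells. Dosing ran 72 hr, 0.39–200 uM, 0.5% DMSO; bidirectional curve fitting versus DMSO baseline.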

Inconclusive results are not listed. Calls of active or inactive are those of the source. How the source made its calls, unless noted: active means hit-call score of the fitted dose curve at least 0.9, where 1 is the maximum; inactive means score below 0.9.

`NNC(=O)c1ccncc1`: the call in assay [1], in assay [2], in assay [3], in assay [4], in [5] and in [6] was inactive. Further, the compound was classed as inactive in assay [7], in assay [8], in assay [9], in assay [10], in assay [11] and in [12]. Besides, the outcome in [13], in [14] and in assay [15] was inactive.
In general, AC50 refers to the midpoint of the concentration-response curve, whichever way the signal moves. As to `CCCCCCOC(=O)CC(CC(=O)OCCCCCC)(OC(=O)CCC)C(=O)OCCCCCC`, in assay [1], the half-maximal activity concentration (AC50) was 50 µM (active). Also, the result in assay [3], in [4], in [16], in assay [5], in assay [6] and in assay [7] was inactive. Besides, the result in assay [9], in assay [10], in assay [11], in [17], in [18] and in assay [19] was inactive. Further, the compound was classed as inactive in assay [12], in [13], in assay [14], in [20] and in [15].
Consider `O=C(O)c1cccc(C[C@@H]2COc3ccc(OCc4nc5cc(F)ccc5s4)cc3[C@@H]2O)c1`, for which the outcome in assay [1], in assay [3], in assay [6], in assay [17], in assay [19] and in assay [15] was inactive. In addition, the concentration at half-maximal activity (AC50) in [2] was 50.1 µM (active); in assay [4] it was 53.9 µM (active); in [5], 93.5 µM (active); in assay [7] it was 156 µM (active); in assay [8], 97.2 µM (active); in assay [9] it was 64 µM (active). For the same compound, the AC50 in assay [10] was 63.7 µM (active); in assay [11], 97.3 µM (active); in assay [12], 105 µM (active); in assay [13], 66.3 µM (active); in assay [14] it was 110 µM (active); in assay [20] it was 178 µM (active).
`OC[C@H]1O[C@@H]2O[C@H]3[C@H](O)[C@@H](O)[C@@H](O[C@H]4[C@H](O)[C@@H](O)[C@@H](O[C@H]5[C@H](O)[C@@H](O)[C@@H](O[C@H]6[C@H](O)[C@@H](O)[C@@H](O[C@H]7[C@H](O)[C@@H](O)[C@@H](O[C@H]1[C@H](O)[C@H]2O)O[C@@H]7CO)O[C@@H]6CO)O[C@@H]5CO)O[C@@H]4CO)O[C@@H]3CO`: the compound was classed as inactive in assay [1], in [3], in assay [4], in assay [5], in assay [6] and in [7]. For the same compound, the compound was classed as inactive in assay [9], in assay [10], in assay [11], in assay [17], in [18] and in assay [19]. In addition, the outcome in assay [12], in [13], in [14], in [20] and in [15] was inactive.
In the case of `O=C(O)c1cccc(C(=O)O)c1`, the compound was called inactive in [1], in assay [3], in assay [4], in assay [5], in assay [6] and in assay [7]. In addition, the call in [9], in [10], in assay [11], in assay [12], in [13] and in [14] was inactive. Also, in assay [15], the call was inactive.
`OCc1ccccc1`: the call in [1], in assay [3], in assay [4], in assay [5], in assay [6] and in assay [7] was inactive. Also, the call in assay [9], in assay [10], in assay [11], in assay [17], in assay [19] and in assay [12] was inactive. Besides, the compound was classed as inactive in assay [13], in [14], in [20] and in [15].
In the case of `O=C(NO)C1(NS(=O)(=O)c2ccc(Oc3ccc(F)cc3)cc2)CCOCC1`, the outcome in assay [1], in [3], in assay [4], in assay [5], in assay [6] and in assay [7] was inactive. Further, the compound was classed as inactive in assay [9], in [17], in assay [19], in assay [12], in assay [13] and in assay [14]. Also, the compound was called inactive in assay [20] and in [15]. In addition, the values for the AC50 in assay [10] and in [11] were 65.4 µM (active) and 100 µM (active), respectively.
`CC(C)c1nnc2ccc(-c3ocnc3-c3cc(F)ccc3F)cn12`: the outcome in [1], in [4], in assay [5], in [7], in assay [8] and in [10] was inactive. Also, the call in assay [11], in assay [17], in assay [18], in assay [12], in assay [13] and in [14] was inactive. The compound was classed as inactive in [20]. Moreover, in [6], the AC50 is 0.0586 µM (active).

Source of the values: PubChem BioAssay (EPA / NIEHS).
